The nature of experiment [1]: NCI Yeast Anticancer Drug Screen. Data for the rad50 strain (AID 155).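 Also: 0% = growth of vehicle-only cultures of the same strain.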 Conditions: S. cerevisiae rad50 strain growth inhibition, stronger effect = higher value. The procedure, abridged:
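Relative growth inhibition (compound vs vehicle) was measured in yeast with a defined repair-gene alteration.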

Experiment [2] is described as follows: NCI Yeast Anticancer Drug Screen. Data for the mec2-1 strain (AID 157). The note with it: S. cerevisiae mec2-1 strain, stronger effect = higher value. The procedure, abridged: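 Yeast mec2-1 mutant treated with compound. Readout: growth inhibition vs vehicle controls.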
Experiment [3] in a line: NCI Yeast Anticancer Drug Screen. Data for the sgs1 mgt1 strain (AID 161).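 Also: 0% = growth of cultures given vehicle only.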 The note with it: S. cerevisiae sgs1 mgt1 strain, stronger effect = higher value. The procedure, abridged: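 Genetically altered yeast, compound exposure, growth inhibition relative to vehicle.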
Experiment [4] is described as follows: NCI Yeast Anticancer Drug Screen. Data for the cln2 rad14 strain (AID 165).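 Also: 0% = growth equal to vehicle treated cultures.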 Conditions: S. cerevisiae cln2 rad14 strain, stronger effect = higher value. The procedure, abridged: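 cln2 rad14 yeast strain; compound exposure; growth inhibition read vs vehicle controls.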
A short description of experiment [5]: NCI Yeast Anticancer Drug Screen. Data for the bub3 strain (AID 167). Conditions: S. cerevisiae bub3 mutant strain, stronger effect = higher value. The procedure, abridged: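 Screening used yeast with an engineered genetic alteration affecting cell cycle control. Compound-exposed cultures were compared with vehicle cultures, and reduced growth was taken as inhibition.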

Experiment [6] is described as follows: NCI Yeast Anticancer Drug Screen. Data for the mlh1 rad18 strain (AID 175). The note with it: S. cerevisiae mlh1 rad18 strain growth inhibition, stronger effect = higher value. The procedure, abridged: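 Yeast w/ defined DNA-repair lesions; compound exposure; growth vs vehicle controls → % inhibition.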
Where [7] appears, read: at 5.0 µM (retest, dose inferred, filed as 0.5).
Where [8] appears, read: at 50.0 µM (retest, dose inferred, filed as 5.0).

The text below walks through data of PubChem BioAssay (NCI).

Compounds without any hit were thinned out: in the full panel of roughly 79,000, 15% have a hit. A number with no mark means an inactive call. Active and inactive are the calls of the source. Rule as the data show it: active = growth inhibition above about 70%; inactive = the rest.

For `O=C1C(Cl)C(c2cc(Br)cc(Br)c2O)N1n1cnc2ccccc2c1=O` (configuration not stated), the growth inhibition was 15% in experiment [1] (setting [7]); 96% (active) in experiment [1] (setting [8]); 89.8% (active) in experiment [1] (at 50.0 µM); 35% in experiment [2] (setting [7]); 94% (active) in experiment [2] (setting [8]); 86.7% (active) in experiment [2] (at 50.0 µM). Also, the growth inhibition was 25% in experiment [3] (setting [7]); 98% (active) in experiment [3] (setting [8]); 94.5% (active) in experiment [3] (at 50.0 µM); -16% in experiment [4] (setting [7]); 87% (active) in experiment [4] (setting [8]); 59.2% in experiment [4] (at 50.0 µM). For the same compound, the growth inhibition in experiment [5] (setting [7]) is 22%; in experiment [5] (setting [8]), 98% (active); in experiment [5] (at 50.0 µM) it was 93% (active); in experiment [6] (setting [7]), 20%; in experiment [6] (setting [8]) it was 98% (active); in experiment [6] (at 50.0 µM) it was 97.7% (active).
For `Nc1cc(Cl)c(I)cc1Cl`, the growth inhibition in experiment [1] (setting [7]) was 7%; in experiment [1] (setting [8]) it was 98% (active); in experiment [1] (at 50.0 µM), 74.5% (active); in experiment [2] (setting [7]), -15%; in experiment [2] (setting [8]), 99% (active); in experiment [2] (at 50.0 µM), 15.8%. The growth inhibition in experiment [3] (setting [7]) was -1%; in experiment [3] (setting [8]), 100% (active); in experiment [3] (at 50.0 µM), 50.1%; in experiment [4] (setting [7]), -7%; in experiment [4] (setting [8]) it was 97% (active); in experiment [4] (at 50.0 µM), 32.3%. The growth inhibition in experiment [5] (setting [7]) is -8%; in experiment [5] (setting [8]) it was 99% (active); in experiment [5] (at 50.0 µM) it was 69.2%; in experiment [6] (setting [7]), 34%; in experiment [6] (setting [8]), 99% (active); in experiment [6] (at 50.0 µM) it was 86.8% (active).
`O=c1oc2ccccc2c(O)c1/C=N\c1nc(-c2ccccc2)cs1`: the growth inhibition is 41% in experiment [1] (setting [7]); 99% (active) in experiment [1] (setting [8]); 8.95% in experiment [1] (at 50.0 µM); 42% in experiment [2] (setting [7]); 99% (active) in experiment [2] (setting [8]); 16.4% in experiment [2] (at 50.0 µM). Moreover, the growth inhibition in experiment [3] (setting [7]) is 53%; in experiment [3] (setting [8]) it was 100% (active); in experiment [3] (at 50.0 µM), 31.9%; in experiment [4] (setting [7]) it was 36%; in experiment [4] (setting [8]), 97% (active); in experiment [4] (at 50.0 µM) it was 36.6%. The growth inhibition in experiment [5] (setting [7]) is 81% (active); in experiment [5] (setting [8]), 100% (active); in experiment [5] (at 50.0 µM), 17.1%; in experiment [6] (setting [7]), 34%; in experiment [6] (setting [8]), 99% (active); in experiment [6] (at 50.0 µM), 91.8% (active).
Consider `Oc1c(N(Cc2ccccc2)Cc2ccccc2)ccc2cccnc12`, for which the growth inhibition in experiment [1] (setting [7]) was -2%; in experiment [1] (setting [8]) it was 96% (active); in experiment [1] (at 50.0 µM) it was 98.4% (active); in experiment [2] (setting [7]) it was -15%; in experiment [2] (setting [8]) it was 96% (active); in experiment [2] (at 50.0 µM) it was 98.5% (active). In addition, the growth inhibition is -1% in experiment [3] (setting [7]); 97% (active) in experiment [3] (setting [8]); 98.6% (active) in experiment [3] (at 50.0 µM); -15% in experiment [4] (setting [7]); 95% (active) in experiment [4] (setting [8]); 96.2% (active) in experiment [4] (at 50.0 µM). Moreover, the growth inhibition was -8% in experiment [5] (setting [7]); 97% (active) in experiment [5] (setting [8]); 98.8% (active) in experiment [5] (at 50.0 µM); 1% in experiment [6] (setting [7]); 96% (active) in experiment [6] (setting [8]); 98% (active) in experiment [6] (at 50.0 µM).
For `Oc1ccc(Cl)cc1-c1ccccc1`, the growth inhibition is -1% in experiment [1] (setting [7]); 86% (active) in experiment [1] (setting [8]); 94.1% (active) in experiment [1] (at 50.0 µM); -15% in experiment [2] (setting [7]); 83% (active) in experiment [2] (setting [8]); 97% (active) in experiment [2] (at 50.0 µM). Further, the growth inhibition in experiment [3] (setting [7]) is -13%; in experiment [3] (setting [8]), 76% (active); in experiment [3] (at 50.0 µM) it was 90.2% (active); in experiment [4] (setting [7]), -48%; in experiment [4] (setting [8]) it was 68%; in experiment [4] (at 50.0 µM), 74.2% (active). In addition, the growth inhibition is 1% in experiment [5] (setting [7]); 68% in experiment [5] (setting [8]); 94.7% (active) in experiment [5] (at 50.0 µM); 11% in experiment [6] (setting [7]); 91% (active) in experiment [6] (setting [8]); 91.7% (active) in experiment [6] (at 50.0 µM).
Consider `CC(=O)C1CCC2C3CC(F)C4(O)CC(O)CCC4(C)C3CCC12C` (configuration not stated), for which the growth inhibition is -120% in experiment [1] (setting [7]); 98% (active) in experiment [1] (setting [8]); 4.1% in experiment [1] (at 50.0 µM); -3% in experiment [2] (setting [7]); 99% (active) in experiment [2] (setting [8]); -1% in experiment [2] (at 50.0 µM). For the same compound, the growth inhibition in experiment [3] (setting [7]) was -1%; in experiment [3] (setting [8]) it was 95% (active); in experiment [3] (at 50.0 µM), 62%; in experiment [4] (setting [7]), -6%; in experiment [4] (setting [8]), 58%; in experiment [4] (at 50.0 µM), -9.95%. Also, the growth inhibition was -4% in experiment [5] (setting [7]); 33% in experiment [5] (setting [8]); 85.7% (active) in experiment [5] (at 50.0 µM); -20% in experiment [6] (setting [7]); 99% (active) in experiment [6] (setting [8]); 32.4% in experiment [6] (at 50.0 µM).
As for `O=C1C=C(c2cccc(-c3ccccc3)c2)CCC1`, the growth inhibition in experiment [1] (setting [7]) was 2%; in experiment [1] (setting [8]), 94% (active); in experiment [1] (at 50.0 µM), 93.5% (active); in experiment [2] (setting [7]) it was -2%; in experiment [2] (setting [8]) it was 96% (active); in experiment [2] (at 50.0 µM) it was 95.3% (active). Moreover, the growth inhibition in experiment [3] (setting [7]) is -5%; in experiment [3] (setting [8]), 92% (active); in experiment [3] (at 50.0 µM), 97.2% (active); in experiment [4] (setting [7]), 2%; in experiment [4] (setting [8]) it was 92% (active); in experiment [4] (at 50.0 µM), 95.8% (active). Moreover, the growth inhibition in experiment [5] (setting [7]) was 2%; in experiment [5] (setting [8]), 87% (active); in experiment [5] (at 50.0 µM), 96.3% (active); in experiment [6] (setting [7]), -1%; in experiment [6] (setting [8]) it was 92% (active); in experiment [6] (at 50.0 µM), 96.4% (active).
For the compound `O=C(O)c1ccccc1/C=N/O`, the growth inhibition in experiment [1] (setting [7]) was 1%; in experiment [1] (setting [8]) it was -4%; in experiment [1] (at 50.0 µM), 1.5%; in experiment [2] (setting [7]) it was 2%; in experiment [2] (setting [8]), -2%; in experiment [2] (at 50.0 µM) it was -4.2%. In addition, the growth inhibition in experiment [3] (setting [7]) is 0%; in experiment [3] (setting [8]), -2%; in experiment [3] (at 50.0 µM), 3%; in experiment [4] (setting [7]) it was -2%; in experiment [4] (setting [8]), 1%; in experiment [4] (at 50.0 µM), 93% (active). The growth inhibition is 0% in experiment [5] (setting [7]); -1% in experiment [5] (setting [8]); 4.4% in experiment [5] (at 50.0 µM); 0% in experiment [6] (setting [7]); -3% in experiment [6] (setting [8]); 6.7% in experiment [6] (at 50.0 µM).
As for `S=C(N/N=C/c1ccccn1)N1CCCCC1`, the growth inhibition was 99% (active) in experiment [1] (setting [7]); 98% (active) in experiment [1] (setting [8]); 89.3% (active) in experiment [1] (at 50.0 µM); 97% (active) in experiment [2] (setting [7]); 99% (active) in experiment [2] (setting [8]); 92.4% (active) in experiment [2] (at 50.0 µM). Further, the growth inhibition in experiment [3] (setting [7]) is 98% (active); in experiment [3] (setting [8]) it was 97% (active); in experiment [3] (at 50.0 µM), 91.8% (active); in experiment [4] (setting [7]) it was 96% (active); in experiment [4] (setting [8]) it was 99% (active); in experiment [4] (at 50.0 µM) it was 93% (active). The growth inhibition is 98% (active) in experiment [5] (setting [7]); 100% (active) in experiment [5] (setting [8]); 92% (active) in experiment [5] (at 50.0 µM); 98% (active) in experiment [6] (setting [7]); 99% (active) in experiment [6] (setting [8]); 89.5% (active) in experiment [6] (at 50.0 µM).
